Screens from PubChem.
HCV inh: blocks hepatitis C virus; actives 3.4% (n = 340,000); Huh7.5.1 HCVcc-Cre infection, luciferase reporter, 44 h; Potency, µM (highest dose often 41.8 µM), inactives show top-dose activity change, negative = inhibition, usual class: inhibitors; also: potency is read from the fitted curve at half-maximal effect
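Luciferase read-out (15 sec integration) after a 15 min room-temperature substrate step quantifies HCVcc-Cre infection. Cells, 1,000 per well, had compound added 4 h post-plating, then virus at ~0.5 moi, and were cultured 44 h.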
Lassa entry inh: Lassa virus entry inhibition; actives 1.2% (n = 300,000); Lassa virus pseudotype entry inhibition, cell reporter; Potency, µM (top dose mostly 37.9 µM), for the others: at the top dose activity change, negative = inhibition, most hits filed as inhibitors; calls by dose curve; tested in HEK293 cells; also: potency is read from the fitted curve at half-maximal effect; nearly all actives have a fitted effect of over 50% in size
Pf growth 96h: inhibits malaria parasite growth, 96 h. actives 6.9% (n = 320,000). P. falciparum luciferase reporter growth, 96 h. Potency, µM (doses to about 28.7 µM), without a hit: top-dose activity change, negative = inhibition, most hits filed as inhibitors; also: potency is read from the fitted curve at half-maximal effect
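Plates of compound plus infected erythrocytes (2% hematocrit, 0.05% parasitemia final) incubate 96 hours, 37 C, 5% CO2. Detection reagent added; reduced luminescence from the parasites' luciferase reporter flags inhibition.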
Pf growth 48h: inhibits P. falciparum growth in the first generation, 48 h | P. falciparum luciferase growth in erythrocytes, 48 h | actives 5.9% (n = 310,000) | Potency, µM (doses to about 28.7 µM), for the others: at the highest dose activity change, negative = inhibition, most hits filed as inhibitors; also: potency is read from the fitted curve at half-maximal effect
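Cell-based growth assay: transgenic P. falciparum expressing firefly luciferase, cultured in red cells within RPMI 1640 containing 0.5% w/v Albumax, 24 mM bicarbonate and gentamycin. A drop in luciferase activity indicates inhibition.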
HCMV antiviral: blocks human cytomegalovirus replication. HFF cells, HCMV-luciferase reporter, 72 h; active compounds read low. activity change, negative = inhibition, % at 57.5 µM. actives 4.5% (n = 410,000); in the data active = activity change below about -60%; inconclusive = no clear call, values can overlap the other calls; inactive = above about -39%
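Two-dose cell screen: HFF monolayers treated with compounds and infected with luciferase-expressing HCMV at 1 PFU/cell, 72 h at 37C, then lysed for luciferase measurement.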
Marburg entry inh: blocks Marburg virus binding to or entry into cells | AID 540276 | actives 1.8% (n = 300,000) | Potency, µM (highest dose often 37.8 µM), for the others: top-dose activity change, negative = inhibition, usual class: inhibitors | Marburg virus pseudotyped entry inhibition, cell reporter; calls by dose curve; tested in HEK293 cells; also: potency is read from the fitted curve at half-maximal effect
An asterisk follows results filed as active; ? = inconclusive; · = not tested or not shown; [ ] = remark or other dose. Compounds with a hit are over-represented: about 14% of the library has one in this group of screens. Unless noted, calls follow the shape of the dose curve; as a rule, active = well fitted inhibition curve with a large enough effect; inconclusive = small, poorly fitted or top-dose-only effect, or another doubt; inactive = no such curve, though single readings can be large or run the other way. % is scaled to controls: 0 for no effect and ±100 for the full control effect.

SMILES | HCV inh | Lassa entry inh | Pf growth 96h | Pf growth 48h | HCMV antiviral | Marburg entry inh
CCOC(=O)Cn1nc(/C=C/c2ccc(OC)cc2)ccc1=O | 7.5% | 7.4% | · | · | -105.6* | -7.4%
O=C(NCCc1c[nH]c2ccccc12)OCCCCOC(=O)NCCc1c[nH]c2ccccc12 | ? | · | ? | 10.4µM* | -9.8 | ·
O=C(/C=C/c1cn(-c2ccccc2)nc1-c1cccnc1)N1CCCC1 | -23.9% | · | ? | ? | 17.1 | ·
O=C(COC(=O)c1cc(S(=O)(=O)N2CCOCC2)ccc1Cl)Nc1ccc(Cl)cn1 | · | · | · | · | -10.8 | ·
O=C(O)COc1ccc(NC(=O)c2ccc3c(c2)C(=O)N(CC2CCCO2)C3=O)cc1 (stereo not drawn) | · | · | · | · | -12.6 | ·
O=C(CSc1nnc(NC(=O)C2CC2)s1)NCc1cccs1 | 3.8% | · | ? | 5.3% | -11.1 | ·
CCOc1ccc(-c2c(C)nn3c(C)c(C(=O)NCc4ccc(Cl)cc4)cnc23)cc1OCC | · | -1.0%[46.1 µM] | · | · | -9.8 | ·
COc1ccccc1NC(=O)c1cc2ccccc2o1 | ? | -29.4% | 5.22µM* | 122.2% | 132.5 | ?
CCOC(=O)CC1N=NN=N1 | · | · | · | · | · | 18.8%[46.1 µM]
CCCCOc1nc2ccccc2nc1[C@H](C#N)C(=O)NC1CCCCC1 | · | · | · | · | · | 15.7%
CCc1nnc(NC(=O)c2ccc(S(=O)(=O)N3CCCCC3)cc2)s1 | 0.7% | 0.3% | -23.1% | 11.0% | -66.4* | 17.9%[46.1 µM]
CC(NC(=O)c1cccc(Br)c1)c1ccccc1 (stereo not drawn) | -4.9% | -13.2% | 29.1% | 17.2% | -69.9* | ?
Cc1ccc(CCNC(=O)c2ccc3nc4ccc(Cl)cc4c(=O)n3c2)cc1 | -9.6% | · | 9.0% | · | ? | ·
Cn1c(CCN2CCOCC2)nc2cc(NC(=O)COc3ccccc3)ccc21 | 12.0% | -2.5% | 4.4% | -9.8% | -26.7 | ?
Cc1cc(C)n2nc(C(=O)N/N=C/c3c4ccccc4cc4ccccc34)nc2n1 | -22.7% | ? | 11.7µM* | -9.1% | -75.9* | ?
CCOc1ccc(-c2nonc2NC(=O)COc2ccccc2)cc1 | · | 4.4%[46.1 µM] | · | · | -7.9 | ·
Cc1cc(C(=O)NC2CC(C)(C)Cc3c2cnn3-c2ccccc2)n(C)n1 (stereo not drawn) | -15.0% | -2.0% | ? | -2.8% | -18.1 | ?
CCOC(=O)c1sc2ncc([N+](=O)[O-])cc2c1N | -13.1% | · | 125.0% | 56.0% | -4.9 | -6.6%
COc1ccc(CCNC(=O)C2CCN(S(=O)(=O)c3cccs3)CC2)cc1OC | 8.5% | -7.4%[46.1 µM] | ? | 17.2% | -95.6* | 9.7%[46.1 µM]
COc1ccc(/C=C/C(=O)N2CCCc3ccccc32)c(OC)c1 | -29.9% | ? | ? | ? | 48.9 | ?
COc1cc2c(c(OC)c1OC)-c1ccc(O)c(=O)cc1[C@@H](NC(C)=O)CC2 | -23.6% | · | · | · | -37.4 | ·
CCOC(=O)/C(=N\Nc1ccccc1[N+](=O)[O-])c1csc(N)n1 | ? | · | 34.1% | 2.7% | -64.8* | ·
CCCC[n+]1ccn(-c2nc3c([N+](=O)[O-])cccc3n2C)c1 | 1.4% | · | 2.08µM* | 13.1µM* | -0.3 | ·
Cc1ccc(NCC(=O)N/N=C/c2cccc(Oc3ccccc3)c2)cc1 | ? | 2.31µM* | ? | -11.2% | ? | 4.2%
Cc1ccc(NS(=O)(=O)c2ccc(C(=O)N3CCN(c4ncccn4)CC3)cc2)cc1 | ? | 7.94µM* | -24.8% | -14.4% | -77.2* | ?
SMILES | HCV inh | Lassa entry inh | Pf growth 96h | Pf growth 48h | HCMV antiviral | Marburg entry inh
CN1C(=O)C2(Nc3ccccc3-c3nc4ccccc4n32)c2ccccc21 (stereo not drawn) | -6.9% | 5.5% | -7.6% | 8.28µM* | -20.0 | 9.5%
O=C1CSC2(C(=O)N(Cc3cccc(C(F)(F)F)c3)c3ccccc32)N1c1ccc(F)c(F)c1 (stereo not drawn) | · | -15.6%[46.1 µM] | · | · | -35.8 | ·
CCN(CC)CCCn1c(=S)[nH]c2cc(Cl)ccc2c1=O | 7.08µM* | -0.5% | 23.2% | -4.4% | -9.4 | -18.4%
CCOC(=O)c1c(NC(=O)c2cccnc2)sc(C(C)=O)c1C | -17.5% | 8.8% | ? | 26.3% | ? | 12.9%
CC(=O)CSc1nc2c(c(=O)[nH]c(=O)n2C)n1Cc1cccc(Br)c1 | 12.6µM* | -16.5%[46.1 µM] | 43.8% | -16.2% | 229.4 | -14.9%[46.1 µM]
COc1ccc(N(C)C(=O)Cc2c(C(=O)O)[nH]c3ccccc23)cc1 | -2.0% | -2.2% | 19.2% | 13.9% | -9.3 | -8.3%[46.1 µM]
CN(C)c1ccc(CN(Cc2ccco2)C(=O)c2ccc(C(C)(C)C)cc2)cc1 | · | ? | · | · | -4.9 | -0.6%[46.1 µM]
Cc1cc(C)c(NC(=O)C2CCN(c3nn4c(=O)cc(C)nc4s3)CC2)c(C)c1 | · | 7.3%[46.1 µM] | · | · | -3.7 | 13.5%[46.1 µM]
COc1ccc(/C=C/C(=O)c2ccc(C(=O)/C=C/c3ccc(OC)c(OC)c3)cc2)cc1OC | 4.47µM* | · | ? | ? | -75.9* | ·
Cc1ccc(NC(=O)c2cccs2)cc1 | -3.8% | -1.6% | 65.7% | · | 95.2 | -4.6%
CC(C)CCNC(=O)CN1C(=O)CSc2ccc(S(=O)(=O)N3CCCCC3)cc21 | · | 4.9%[46.1 µM] | · | · | -20.8 | ·
COc1ccccc1/C=C(\C#N)c1nc(-c2cc3ccccc3oc2=O)cs1 | · | 18.7%[46.1 µM] | · | · | 11.3 | ·
O=C(CCCn1c(=S)[nH]c2cc3c(cc2c1=O)OCO3)NCCc1ccc(Cl)cc1 | · | · | · | · | -73.7* | ·
CCOC(=O)Cc1csc(NC(=O)c2ccc(S(=O)(=O)N3CCCCC3)cc2)n1 | -15.7% | -5.1% | 5.86µM* | 32.4% | -24.8 | -14.1%
Cc1cc(C)nc(NC(=O)c2cc3ccccc3o2)n1 | 10.3% | 9.6% | 15.0% | 30.9% | -15.4 | ?
NC1=NC2(CCCCC2)N(c2ccc(F)cc2)C(N)=N1 | 7.7% | ? | -2.8% | 13.1µM* | 6.4 | 15.8%
Cc1ccc(C)c(C(=O)N2CCC(c3nc4c(nnn4Cc4ccccc4)c(=O)[nH]3)CC2)c1 | · | ? | · | · | 30.4 | -25.3%[46.1 µM]
COc1ccc(-c2nc(N)nc(C)c2Oc2ccccc2Br)c(O)c1 | ? | ? | -4.2% | ? | -15.7 | ?
COC(=O)c1c(NC(=O)C2CCCO2)sc2c1CCC2 (stereo not drawn) | 5.62µM* | -0.2% | -1.3% | · | -36.5 | 18.8%
CCOc1cc(NC(=S)NCCCN2CCOCC2)c(OCC)cc1NC(=O)C(C)C | -0.7% | 9.2% | -20.0% | 14.1% | -25.9 | 8.5%
O=C(COC(=O)c1ccccc1C(=O)OCC(=O)NCCc1c[nH]c2ccccc12)NCCc1c[nH]c2ccccc12 | ? | · | 11.7µM* | 9.28µM* | 64.2 | ·
O=C(c1ccc(NS(=O)(=O)c2ccc(Cl)c(Cl)c2)cc1)N1CCOCC1 | -2.9% | -9.7% | 5.1% | ? | 0.4 | 18.6%[46.1 µM]
C#CCOCCOCCOCCNc1nc(N2CCN(C(=O)CCCCCCCCCCNC(=O)Cn3cc(CCCCCN)nn3)CC2)nc(N2CCN(C(=O)CCCCCCCCCCNC(=O)Cn3cc(CCCCCN)nn3)CC2)n1 | 10.6%[8.37 µM] | · | 6.57µM* | 1.65µM* | · | ·
CCSc1nc(COC(=O)NC)c(COC(=O)NC)n1C | 11.3% | -18.4% | · | · | -4.1 | ?
